Measured values: PubChem BioAssay AID618 (Sanford-Burnham Center for Chemical Genomics, 2007)
Hit rate of the full screen: of about 87,000 compounds, about 540 (0.62%) were called active. No rule for the calls is given here. Shown is part of a subset that was picked to be rich in actives. Measured potencies and affinities stand elsewhere.

Experiment: inhibitors of MT1-MMP promoter transcription, cell-based, luciferase reporter, luminescence (AID 618);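 also: actives suppress MT1-MMP promoter-driven transcription so potencies describe inhibitors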
Conditions: MT1-MMP promoter luciferase reporter cells
With `c1ccc(-c2ccc(-c3nc(-c4cccnc4)no3)cc2)cc1` the outcome was “inactive”. With `CCCCS(=O)(=O)Nc1ccc(C(=O)NCC2CCCO2)cc1` (configuration not stated) the outcome was “inactive”. For `CCC(C)NC(=O)Nc1ccc2c(c1)N(C)C(=O)c1ccccc1S2` (configuration not stated), the outcome was “inactive”. For `Cc1ccc(C(=O)NCCCNCCCNC(=O)c2ccc(C)nc2)cn1`, the outcome was “inactive”. With `N#Cc1c(NC(=O)CSc2nc(N)cc(=O)[nH]2)sc2c1CCCCCC2` the outcome was “inactive”. For `Cc1cnc(NC(=O)COc2cccc3c2OC(C)(C)C3)s1`, the outcome was “inactive”. For `Cc1ccc(C(=O)CC(=O)c2cc(Cl)ccc2O)cc1`, the outcome was “inactive”. With `CC(C)(C)NS(=O)(=O)c1ccc(CCC(=O)NCc2cccnc2)cc1` the outcome was “inactive”. With `Nc1ccc2oc(-c3cccc4ccccc34)nc2c1` the outcome was “inactive”. For `Clc1ccc2c(c1)C1OCCC1C(c1ccco1)N2` (configuration not stated), the outcome was “inactive”. In the case of `Cc1c(C(=O)c2ccc(Cl)cc2Cl)cnc2cc3c(cc12)OCO3`, the outcome is reported as “inactive”. For `Cc1ccc2ccccc2c1COC(=O)c1nonc1N`, the outcome was “inactive”. With `CCC1(N(C(C)=O)c2ccc(OC)cc2)C(=O)c2ccccc2C1=O` the outcome was “inactive”. In the case of `CCCCC(=O)Nc1ccc(C(=O)N2CCC(C(=O)OCC)CC2)cc1`, the outcome is reported as “inactive”. With `O=c1[nH]c(Nc2nc3ccccc3o2)nc2c1CCCC2` the outcome was “inactive”. For `CN=c1scc(C)n1/N=C/c1ccc(O)cc1`, the outcome was “inactive”. For `O=C(O)c1cccc(COc2ccc(CO)cc2Cl)c1`, the outcome was “active”. With `Cc1cccc(NC(=S)NNC(=O)CCn2nc(C)c([N+](=O)[O-])c2C)c1` the outcome was “inactive”. With `CCOc1ccccc1NC(=O)CN(c1ccc(C)cc1)S(=O)(=O)c1c(C)noc1C` the outcome was “inactive”. With `Cc1cnc(NC(=O)c2cc3c(s2)CCCC3)s1` the outcome was “inactive”. For `CN(C)c1ccc(NC(=O)CN2CCN(CC(=O)Nc3ccc(F)cc3)CC2)cc1`, the outcome was “inactive”. For `Cc1cc(S(=O)(=O)Nc2ccc(N(C)C)cc2)c(C)s1`, the outcome was “inactive”. In the case of `COC(=O)c1ccc(OC(=O)c2ccco2)cc1`, the outcome is reported as “inactive”. For `COc1ccc(CC(=O)N2CCC(Nc3nc4ccccc4n3Cc3ccc(F)cc3)CC2)cc1`, the outcome was “inactive”. With `COc1ccc2[nH]c3nc(SCc4nnc(-c5ccccc5)o4)nnc3c2c1` the outcome was “inactive”. For `CC1=C(C(=O)OCc2ccccc2)C(c2ccc3ccccc3c2)NC(=O)N1CCCCCC(=O)O` (configuration not stated), the outcome was “inactive”. With `COc1ccc(CS(=O)(=O)/C(Cl)=C(/Cl)C(=O)Nc2ccc(OC)nc2)cc1` the outcome was “active”. With `CCOC(=O)CSC1=C(C#N)C(c2ccc(C)o2)CC(=O)N1` (configuration not stated) the outcome was “active”. With `Cc1ccc(C(=O)n2cnnc2N)cc1` the outcome was “inactive”. For `O=c1cc(CSc2nnnn2-c2ccccc2)nc2nc[nH]n12`, the outcome was “inactive”. With `COc1cc2c(cc1OC)C1C/C(=N\O)C(CC(C)C)CN1CC2` (configuration not stated) the outcome was “inactive”. For `Cc1cccc(C)c1NC(=O)CSc1nnc(CCCCCNC(=O)OC(C)(C)C)o1`, the outcome was “inactive”.
